The record followed here is article PMC4336329 (PLoS ONE, 2015).

About 14,000 (4.5%) of roughly 310,000 compounds showed an effect of 50% or more. The effect is printed as a negative number. For the sample, strong results were picked, then their nearest neighbours and some compounds at random.
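Also: peak tail current of the secondary pulse compared with the same well before compound.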

Chain of human ether-à-go-go-related gene (hERG) potassium channel (Q12809 whole entry, looked up): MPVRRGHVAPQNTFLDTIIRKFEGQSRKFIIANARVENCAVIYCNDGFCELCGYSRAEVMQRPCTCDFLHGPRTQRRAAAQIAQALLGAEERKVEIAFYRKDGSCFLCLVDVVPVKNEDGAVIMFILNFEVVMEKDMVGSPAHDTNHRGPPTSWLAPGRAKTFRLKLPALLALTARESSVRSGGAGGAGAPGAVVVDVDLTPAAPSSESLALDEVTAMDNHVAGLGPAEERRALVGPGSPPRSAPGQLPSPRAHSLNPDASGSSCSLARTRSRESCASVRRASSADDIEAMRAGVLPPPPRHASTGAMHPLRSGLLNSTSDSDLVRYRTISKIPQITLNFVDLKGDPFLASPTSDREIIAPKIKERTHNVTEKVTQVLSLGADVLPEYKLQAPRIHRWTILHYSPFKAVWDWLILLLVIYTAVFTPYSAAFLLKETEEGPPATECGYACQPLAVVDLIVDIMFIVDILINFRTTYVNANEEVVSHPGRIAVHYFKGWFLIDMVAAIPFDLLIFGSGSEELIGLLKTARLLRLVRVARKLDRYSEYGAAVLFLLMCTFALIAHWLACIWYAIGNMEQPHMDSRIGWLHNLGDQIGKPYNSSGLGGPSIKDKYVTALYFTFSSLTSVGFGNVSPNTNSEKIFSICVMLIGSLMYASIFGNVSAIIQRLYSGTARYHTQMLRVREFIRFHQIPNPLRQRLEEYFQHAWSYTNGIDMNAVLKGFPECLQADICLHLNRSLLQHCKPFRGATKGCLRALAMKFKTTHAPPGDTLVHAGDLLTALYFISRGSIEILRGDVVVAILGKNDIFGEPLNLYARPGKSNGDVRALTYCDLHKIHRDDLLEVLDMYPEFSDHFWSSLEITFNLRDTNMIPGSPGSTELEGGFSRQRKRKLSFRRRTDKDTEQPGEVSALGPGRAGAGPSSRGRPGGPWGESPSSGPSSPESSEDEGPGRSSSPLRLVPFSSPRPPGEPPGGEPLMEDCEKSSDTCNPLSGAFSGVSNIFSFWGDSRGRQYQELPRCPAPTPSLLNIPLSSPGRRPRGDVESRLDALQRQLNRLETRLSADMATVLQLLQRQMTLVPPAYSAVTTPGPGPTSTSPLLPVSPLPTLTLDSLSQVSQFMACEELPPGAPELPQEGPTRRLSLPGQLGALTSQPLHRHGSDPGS

This experiment concerns the target human ether-à-go-go-related gene (hERG) potassium channel (human, UniProt Q12809). The experiment is described as follows: primary screen, population patch clamp on CHO cells stably expressing hERG; higher = less effect of the substance.
Take `COc1ccc(C(=O)C(C)N(C(=O)c2ccc(Cl)cc2Cl)N2C(=O)C3C4C=CC(C4)C3C2=O)cc1` (stereo not drawn): the “hERG current change (%, negative = inhibition) at 10uM” value is 0.401%.

Consider `CCOc1ccccc1N1CCN(C(=O)c2cc3cc(OC)ccc3[nH]2)CC1`, for which the “hERG current change (%, negative = inhibition) at 10uM” value is listed as -3.66%. `CCC(Sc1nncn1C)C(=O)Nc1nnc(-c2ccccc2Cl)s1` (stereo not drawn): the “hERG current change (%, negative = inhibition) at 10uM” value is given as -11%. In the case of `COc1ccc2oc(C(=O)N(C)Cc3ccc(OC(F)F)cc3)c(C)c2c1`, the “hERG current change (%, negative = inhibition) at 10uM” value is -53.8%.

As for `CCOC(=O)N1CCN(C(=O)COc2ccc(Br)cc2)CC1`, the “hERG current change (%, negative = inhibition) at 10uM” value was -39.1%. Turning to `CCN(C(=O)COC(=O)c1ccc(Cl)cc1N)C1CCCCC1`, the “hERG current change (%, negative = inhibition) at 10uM” value amounted to -9.34%. Consider `CN1CCc2c(sc(NC(=O)Cc3ccccc3)c2C(N)=O)C1.Cl`, for which the “hERG current change (%, negative = inhibition) at 10uM” value is -16.2%. Consider `Cc1noc(C)c1C(=O)NCc1ccco1`, for which the “hERG current change (%, negative = inhibition) at 10uM” value is listed as 0.0994%. In the case of `CCc1cc(=O)oc2cc(C)cc(OC(C)C(=O)NCc3cccnc3)c12` (stereo not drawn), the “hERG current change (%, negative = inhibition) at 10uM” value is -32.9%. On to `Cc1ccc2c(c1)C(c1ccccc1)=NCC(=O)N2`, for which the “hERG current change (%, negative = inhibition) at 10uM” value is recorded as -12.8%. With `CCCCC(c1nnnn1Cc1ccco1)N1CCN(C(=O)c2ccco2)CC1.Cl` (stereo not drawn), the “hERG current change (%, negative = inhibition) at 10uM” value was -51.8%. In the case of `CN(C)C1=NCCN1CC1CCCCCC1`, the “hERG current change (%, negative = inhibition) at 10uM” value is -3.28%. In the case of `CCCCn1c(O)c(C=Nc2c(C)n(C)n(-c3ccccc3)c2=O)c(=O)[nH]c1=O` it was 4.96%; in that of `COC(=O)C1CCN(C(=O)c2sc3nc(-c4ccc(F)cc4)cn3c2C)CC1`, -59.5%. Regarding `CC(=O)CCc1ccc(OCCCCN2CCC(Cc3ccccc3)CC2)cc1.O=C(O)C(=O)O`, the “hERG current change (%, negative = inhibition) at 10uM” value is recorded as -79.5%.

For `COc1cc(C(=O)N2CCN(CC(O)COc3ccccc3)CC2)cc(OC)c1OC` (stereo not drawn), the “hERG current change (%, negative = inhibition) at 10uM” value is reported as 4.32%. On to `CC(=O)Nc1ccc(SC[C@H](c2ccccc2)N2CCN(CCc3ccccc3)CCC2=O)cc1`, for which the “hERG current change (%, negative = inhibition) at 10uM” value was -75.1%.

Take `Cc1c2cnn(CC(=O)NCCCN3CC(C)CC(C)C3)c(=O)c2c(C)n1Cc1ccc(Cl)cc1` (stereo not drawn): the “hERG current change (%, negative = inhibition) at 10uM” value is on record as -52.6%. Take `Clc1ccc(CSc2nnc(-c3ccncc3)o2)c(Cl)c1`: the “hERG current change (%, negative = inhibition) at 10uM” value was 0.528%. For the compound `COc1c(C)cc(Br)cc1C(=O)Nc1ccc(Cc2ccncc2)cc1`, the “hERG current change (%, negative = inhibition) at 10uM” value is -3.5%. As for `CC(C)(C)c1nc(N)nc(=O)[nH]1`, the “hERG current change (%, negative = inhibition) at 10uM” value is on record as -1.18%. Turning to `COc1cc(OC)cc(C(=O)NCC2CCCN(Cc3ccc(SC)cc3)C2)c1` (stereo not drawn), the “hERG current change (%, negative = inhibition) at 10uM” value is reported as -72.3%. Take `CCOC(=O)C1CCN(C(=O)CNC(=O)c2nn(-c3ccc(OC)cc3)c(=O)c3ccccc23)CC1`: the “hERG current change (%, negative = inhibition) at 10uM” value came out at -9.73%. The value for `CCOc1ccc(OCCSc2nc3ccccc3[nH]2)cc1` was -0.985%; that for `CCCCCCCOC(=O)C1=C(C)Nc2ncnn2C1c1cccs1` (stereo not drawn) was -0.122%. Turning to `CC(C)CCn1c(=O)c2ccccc2n2c(CCC(=O)NCC3CCCO3)nnc12` (stereo not drawn), the “hERG current change (%, negative = inhibition) at 10uM” value was -1.79%. With `CS(=O)(=O)NCc1nnc2n1-c1ccc(Cl)cc1C(c1ccccc1)=NC2`, the “hERG current change (%, negative = inhibition) at 10uM” value was 6.2%. As to `CC(C)(C)OC(=O)N1CCCN(C(=O)Nc2cccc(Cl)c2)CC1`, the “hERG current change (%, negative = inhibition) at 10uM” value was -4.88%.

Take `O=C(c1ccco1)N1N=C(c2cccs2)CC1c1cc([N+](=O)[O-])ccc1O` (stereo not drawn): the “hERG current change (%, negative = inhibition) at 10uM” value is recorded as 7.51%. For `CCOC(=O)CN(C(=O)CSc1nnc(-c2ccc(OC)c(OC)c2)o1)c1ccc(F)cc1`, the “hERG current change (%, negative = inhibition) at 10uM” value is on record as -49.6%. Turning to `CN(CC(=O)Nc1ccc(F)c(F)c1)S(=O)(=O)c1cccc2nsnc12`, the “hERG current change (%, negative = inhibition) at 10uM” value is -26.1%. With `Cc1c(NC(=S)NC(=O)C(c2ccccc2)c2ccccc2)cccc1C(=O)O`, the “hERG current change (%, negative = inhibition) at 10uM” value is -3.41%. The value for `CCn1c(=O)[nH]c(=O)c2c(N)c(C(=O)c3ccccc3OC)sc21` was -15.2%; that for `COc1ccc(C2=NC(=O)NC2c2ccc(OC)cc2)cc1` (stereo not drawn) was -29.4%. As for `COc1ccc(N(C(=O)c2ccco2)C(C(=O)NC2CCCC2)c2cccs2)cc1OC` (stereo not drawn), the “hERG current change (%, negative = inhibition) at 10uM” value was determined as 1.89%. `COc1cccc(OC)c1OCCOc1ccc(C(=O)c2ccccc2)cc1`: the “hERG current change (%, negative = inhibition) at 10uM” value was -4.82%. With `COc1ccc(C)cc1NC(=S)N1CC(C)OC(C)C1` (stereo not drawn), the “hERG current change (%, negative = inhibition) at 10uM” value was -11.5%. Take `CCN1CCc2c(C#N)c(N3CCOCC3)nc(NCCO)c2C1`: the “hERG current change (%, negative = inhibition) at 10uM” value is reported as 11.8%. As to `CCOC(=O)c1c(NC(=O)CSc2nnnn2-c2ccccc2OCC)sc2c1CC(C)(C)NC2(C)C`, the “hERG current change (%, negative = inhibition) at 10uM” value is given as -71.2%. As to `Cc1ccccc1C(=O)Nc1c(C(=O)N(CCN(C)C)Cc2ccco2)oc2ccccc12`, the “hERG current change (%, negative = inhibition) at 10uM” value was -79.7%. The value for `Cc1ccc(NC(=O)COC(=O)CCC(=O)c2cccs2)cc1` was -6.94%; that for `Cc1cccc(-c2noc(-c3ccc(F)cc3)n2)c1` was 15.1%; that for `NS(=O)(=O)c1ccc(NC(=O)CN2CCN(S(=O)(=O)/C=C/c3ccccc3)CC2)cc1` was -9.04%. Regarding `O=C(c1ccc(Cl)cc1)c1cc(-c2ccccn2)c(N2CCOCC2)s1`, the “hERG current change (%, negative = inhibition) at 10uM” value is on record as -54.9%. `CC1CCCCC1NC(=O)c1ccc(S(=O)(=O)NCc2ccco2)cc1` (stereo not drawn): the “hERG current change (%, negative = inhibition) at 10uM” value was found to be 7.19%.

Consider `Cc1cc(C(=O)N/N=C/c2c(C)nn(-c3ccccc3)c2C)c(C)o1`, for which the “hERG current change (%, negative = inhibition) at 10uM” value stood at 3.8%. Take `O=C(C1CCCC1)N1CCC(CO)(Cc2ccccc2Cl)CC1`: the “hERG current change (%, negative = inhibition) at 10uM” value is given as -44.3%. On to `Cc1ccc(-n2ncc3c2CCCC3NC(=O)c2ccoc2)cc1C` (stereo not drawn), for which the “hERG current change (%, negative = inhibition) at 10uM” value is listed as -79.2%. `O=C(c1ccc(Cl)nc1)N1CCN(C/C=C/c2ccccc2)CC1`: the “hERG current change (%, negative = inhibition) at 10uM” value is -44.1%.

Consider `CCN(Cc1ccccc1)C(=O)COC(=O)CNC(=O)c1ccc(C)s1`, for which the “hERG current change (%, negative = inhibition) at 10uM” value amounted to 1.42%. Turning to `Cc1cccc(N2C(=O)CC(NNc3nc4ccccc4s3)C2=O)c1` (stereo not drawn), the “hERG current change (%, negative = inhibition) at 10uM” value is 10.6%. In the case of `CC(C)CCN1CCN(C2CCN(c3ccccc3)CC2)CC1CCO` (stereo not drawn), the “hERG current change (%, negative = inhibition) at 10uM” value is -60.9%. Take `CN(C)S(=O)(=O)c1ccc(Cl)c(C(=O)NC2CCCCCCC2)c1`: the “hERG current change (%, negative = inhibition) at 10uM” value is recorded as 7.33%. As for `Cc1ccc(S(=O)(=O)Nc2ccc(-c3nnc(SCC#N)n3C)cc2)cc1`, the “hERG current change (%, negative = inhibition) at 10uM” value is reported as -11.3%. As for `CCn1c(CNC(=O)COc2ccc(C(C)C)cc2)nnc1SCC(=O)Nc1ccc(F)cc1`, the “hERG current change (%, negative = inhibition) at 10uM” value is -49.4%. Take `CCC(=O)c1c[nH]c(C(=O)NCc2ccccc2OC)c1`: the “hERG current change (%, negative = inhibition) at 10uM” value worked out at -6.15%.

Regarding `CC(=C/c1ccccc1)/C=N/NC(=O)c1ccccn1`, the “hERG current change (%, negative = inhibition) at 10uM” value is recorded as -30.3%. `COC(=O)c1ccc(CSc2nc3cc(Cl)ccc3s2)o1`: the “hERG current change (%, negative = inhibition) at 10uM” value was 9.32%. Take `Cc1cc(NC(=O)CCC(=O)N(CCC(C)C)C(C(=O)NC2CCCC2)c2ccccc2C)no1` (stereo not drawn): the “hERG current change (%, negative = inhibition) at 10uM” value is reported as -21.5%. Regarding `Cc1cc(C)c(OCC(=O)Nc2nnc(-c3ccco3)o2)c(C)c1`, the “hERG current change (%, negative = inhibition) at 10uM” value is recorded as 1.74%.
